Over roughly 33,000 sequences, “e-score” has its median near -0.038; the highest 2% begin near 0.33. What follows is part of a selection rich in the highest values, with near analogues and random picks from the rest.

The target in this assay is T1, GST-Rok-C97-191 (Bacillus subtilis subsp. subtilis str. …, UniProt O34857 97-191).
T1 sequence: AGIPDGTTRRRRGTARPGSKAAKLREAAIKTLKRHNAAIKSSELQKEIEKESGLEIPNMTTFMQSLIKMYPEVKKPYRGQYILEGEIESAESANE
Kind of assay: protein binding microarray; Rok is a gene silencer of Bacillus subtilis; high values mean tight binding. The note with it: protein: recombinant; tags: GST (pTH5325, pDEST15-Magic modified); dsDNA, one strand shown. The method, boiled down: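 Every oligonucleotide joins a 25-mer constant primer to a 35-mer variable part drawn from a de Bruijn sequence of order 10, so each non-palindromic 8-mer appears at least 32 times and each palindromic 8-mer 16 times. The preference for every 8-mer is reported as a unitless, rank-based enrichment score (E-score). This score spans 0.5 for the most favored 8-mer to −0.5 for the most disfavored.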
Take CATATACC: the binding signal was 0.222 E-score. As to AAAAGACG, the binding signal was 0.0272 E-score.

On to AAATTTAA, for which the binding signal was 0.299 E-score.

As for CAGTCTAA, the binding signal is -0.037 E-score. CAATATTA: the binding signal came to 0.204 E-score. For the sequence AATGTAGC, the binding signal worked out at 0.144 E-score.

As for GATTACAA, the binding signal is 0.134 E-score. As for AGATAGTA, the binding signal stood at 0.376 E-score.

Consider AGTAGTAG, for which the binding signal came to 0.385 E-score. Consider GTTATTAA, for which the binding signal came out at 0.22 E-score. For AAAAGAGA, the binding signal was determined as 0.147 E-score.

With AACCGGTA, the binding signal stood at 0.182 E-score. The result for CGACCACA reads -0.0849 E-score; that for GATATTAA, 0.379 E-score. As for TGTTAAAA, the binding signal amounted to -0.0158 E-score. To CTATAAAA belongs 0.229 E-score. Consider CACGTAGA, for which the binding signal was -0.0653 E-score. With TGATATAA, the binding signal is 0.309 E-score. Take AAGGTAGG: the binding signal amounted to -0.00436 E-score. The result for AACGCAAA reads -0.043 E-score; that for TCAGAGCA, -0.143 E-score. To AGTTACAT belongs 0.342 E-score; to GATAAAAA, 0.234 E-score; to ATTATCTA, 0.385 E-score. The result for ACTAGAAT reads 0.349 E-score; that for AACTACCG, 0.41 E-score; that for GAAATATA, 0.305 E-score.

Turning to ATTATCTG, the binding signal was determined as 0.203 E-score. For CGTTTACC, the binding signal was -0.0458 E-score. AAATACTC: the binding signal stood at 0.205 E-score. With AAATACAC, the binding signal is 0.25 E-score.

For GTTATGTA, the binding signal was 0.292 E-score. Regarding CACATCTA, the binding signal was 0.151 E-score.

ATATAGGG: the binding signal amounted to -0.00212 E-score. As for CTTATGTA, the binding signal worked out at 0.0579 E-score.

With ATTCTATA, the binding signal turned out to be 0.224 E-score. For CATTTGCA, the binding signal is 0.157 E-score. With CTATTGTC, the binding signal is -0.0498 E-score. As for ACTTCTAC, the binding signal stood at 0.231 E-score. Turning to ATAAAATA, the binding signal was found to be 0.396 E-score. Regarding ACGCTAAG, the binding signal is 0.0377 E-score. Regarding CATTTACG, the binding signal turned out to be 0.0408 E-score. Turning to GATAGAAA, the binding signal is 0.333 E-score. Turning to CGAGTCTA, the binding signal was -0.0403 E-score. Consider AGTACTGG, for which the binding signal was 0.0209 E-score. GTAGCTAA: the binding signal amounted to 0.346 E-score. Turning to CGATACAC, the binding signal worked out at 0.155 E-score. In the case of CTAGATAA, the binding signal is 0.3 E-score. To GCGTGAGA belongs -0.00817 E-score. For ATTCATCA, the binding signal came out at 0.0772 E-score. On to ACTTATAT, for which the binding signal is 0.29 E-score. To AATAAAAT belongs 0.33 E-score. With CGATAGAG, the binding signal is -0.176 E-score. In the case of CAATGTAA, the binding signal was -0.0287 E-score. Take AAATCTTC: the binding signal is 0.0559 E-score.

Turning to AGTGGTAC, the binding signal stood at 0.202 E-score. To CCAGTACA belongs 0.0219 E-score; to GAGTGAAC, 0.0307 E-score. AGTCCAAT: the binding signal worked out at -0.0629 E-score. Turning to AGATTGTG, the binding signal was 0.09 E-score. Consider ACCTTCGG, for which the binding signal was determined as -0.173 E-score. To CATGTCAA belongs -0.0291 E-score; to GAATTCTA, 0.363 E-score; to GTAATCTA, 0.313 E-score. As for CGAGCCGA, the binding signal was determined as -0.177 E-score. On to AATTACTA, for which the binding signal came to 0.43 E-score.

Consider ATGTACCA, for which the binding signal was determined as 0.335 E-score.

On to CCACGCTC, for which the binding signal is -0.0229 E-score.

Take GACATATA: the binding signal is 0.307 E-score. Turning to ACATACTA, the binding signal amounted to 0.305 E-score.

GTTAGAAC: the binding signal worked out at 0.125 E-score. With AAATCTGT, the binding signal is 0.141 E-score.

As to GGAAAAAA, the binding signal was -0.0552 E-score. Turning to AGCAATTA, the binding signal came out at 0.303 E-score. In the case of CTTAGCGC, the binding signal is 0.0409 E-score. Take AGGGACCA: the binding signal is -0.0833 E-score. For AATTTTAC, the binding signal was 0.384 E-score. GATATTAC: the binding signal is 0.328 E-score. As for CATATAAA, the binding signal is 0.138 E-score. The result for CCCATTTC reads 0.0795 E-score; that for ACTATCTC, 0.263 E-score. In the case of ATTGATAA, the binding signal is 0.243 E-score. Consider CAACTAGC, for which the binding signal was 0.214 E-score. As for TACTGGCA, the binding signal is 0.0047 E-score. The result for GTAGTATA reads 0.428 E-score; that for AACTAGAC, 0.193 E-score; that for GTTGGCTA, 0.0528 E-score. Consider AATACGCT, for which the binding signal was -0.133 E-score.

In the case of CACGAAGC, the binding signal was -0.104 E-score. On to ATCAACTG, for which the binding signal amounted to 0.0687 E-score. Regarding AATATTCG, the binding signal is 0.307 E-score. To ATACTGCA belongs 0.287 E-score. To ATAGTAAT belongs 0.396 E-score; to AATCTACT, 0.43 E-score. With GATTACTA, the binding signal came out at 0.354 E-score. With AGCTCGCA, the binding signal came to -0.0853 E-score.

For ACGTTCAC, the binding signal was 0.0772 E-score.

For TAACTACA, the binding signal stood at 0.423 E-score.

As to CATTAAGG, the binding signal amounted to -0.0335 E-score.

With CAGCCCTG, the binding signal was -0.157 E-score. In the case of GCTACCAC, the binding signal was found to be 0.0411 E-score.

ACTATCGA: the binding signal is 0.348 E-score. For the sequence GATAAAGC, the binding signal was -0.0584 E-score. Take ATAATTTA: the binding signal was 0.354 E-score. Consider CATAGCTC, for which the binding signal was 0.00142 E-score.

For the sequence AATTTTTA, the binding signal was determined as 0.167 E-score. The result for GCAATCCC reads -0.104 E-score. To CAGTAGTA belongs 0.362 E-score; to ACAGTTGA, 0.152 E-score; to CAAGACTA, 0.186 E-score. On to CCATGTAC, for which the binding signal is 0.185 E-score.

Take CTACTAAG: the binding signal came out at 0.261 E-score. Regarding ACTCATCG, the binding signal is 0.0111 E-score. On to CTATCTAC, for which the binding signal worked out at 0.433 E-score. GATAGTTA: the binding signal was determined as 0.373 E-score. TAGAAATA: the binding signal worked out at 0.416 E-score. Turning to ATAGTTGG, the binding signal is 0.00189 E-score. As for CATACTAA, the binding signal was determined as 0.0976 E-score.

As to CATTACTA, the binding signal came to 0.32 E-score. Consider CAGCTCCA, for which the binding signal is -0.0439 E-score. Consider CTAAACTC, for which the binding signal amounted to 0.0554 E-score. Regarding AGTATATC, the binding signal was found to be 0.261 E-score. On to ACTAAAAA, for which the binding signal was 0.26 E-score. For GAGATGAA, the binding signal is -0.0161 E-score.

On to GTCAAGTA, for which the binding signal was 0.157 E-score.

For ACGGGACT, the binding signal came to 0.158 E-score. With AACTACCT, the binding signal was found to be 0.412 E-score. On to GTTTCTAA, for which the binding signal was found to be -0.0431 E-score.

Consider AATTCCTA, for which the binding signal was determined as 0.155 E-score. To CAAAATAA belongs 0.0411 E-score. In the case of ATTTTCTC, the binding signal was 0.255 E-score.

On to TGCCGAAA, for which the binding signal is -0.0675 E-score. For AATATAGA, the binding signal is 0.309 E-score. For CAAGCAGA, the binding signal turned out to be 0.0345 E-score. With ATTTATGG, the binding signal was 0.174 E-score. As to CAAACTAG, the binding signal was 0.287 E-score. As to GGACTTTA, the binding signal was determined as -0.19 E-score. To ATTCTACA belongs 0.382 E-score; to AGTTAAAA, 0.324 E-score. The result for CTAGGCAC reads -0.149 E-score.

Take GAGATATA: the binding signal was 0.301 E-score. The result for CAGGCGCC reads -0.149 E-score.

On to AAAATCTA, for which the binding signal is 0.339 E-score.

As for GGTACAAA, the binding signal came to 0.216 E-score. To TATATAGA belongs 0.397 E-score. On to GTAAACAA, for which the binding signal turned out to be -0.0801 E-score. Regarding GGGTAGAC, the binding signal amounted to -0.0486 E-score. For CGGTAGAA, the binding signal was 0.411 E-score. On to AAATCTAT, for which the binding signal worked out at 0.4 E-score. As for ATACTGTG, the binding signal was found to be -0.082 E-score. Take AAAACTGG: the binding signal is 0.0097 E-score. In the case of AGCCATAA, the binding signal was 0.127 E-score. To ACGTTGAT belongs 0.0039 E-score; to TGACTACA, 0.031 E-score; to AATCTAGG, 0.171 E-score.

Regarding ACTATTAG, the binding signal is 0.263 E-score. The result for TAACGGTA reads 0.278 E-score; that for GCTATATA, 0.355 E-score. For ATATATAT, the binding signal was found to be 0.443 E-score. GATAGACA: the binding signal worked out at 0.058 E-score. Take TAGTACTA: the binding signal was 0.402 E-score. In the case of ACTACGCA, the binding signal worked out at -0.0187 E-score.

Take ATATTATG: the binding signal turned out to be 0.0424 E-score.

Turning to AACAACTT, the binding signal is 0.144 E-score. As for GAACTATC, the binding signal came to 0.261 E-score. The result for CGACCAGC reads -0.129 E-score. The result for AACATACA reads 0.343 E-score; that for ACGCGCAT, -0.158 E-score. Regarding ATAGGTTA, the binding signal was 0.162 E-score. Take AACAGTAG: the binding signal is 0.362 E-score.

For the sequence GGGCATAC, the binding signal turned out to be -0.0596 E-score. Consider AAACTCCG, for which the binding signal came to 0.115 E-score. Take ACTATAGA: the binding signal is 0.241 E-score. On to ATCTCTAC, for which the binding signal is 0.118 E-score. In the case of GTCAATTA, the binding signal is 0.163 E-score.

Values taken from publication PMC6212790, “How bacterial xenogeneic silencer rok distinguishes foreign from self DNA in its resident genome”.
